Experimental data taken from PMC5540273 (PLoS ONE, 2017).

What follows are compounds tested on T1, DCAMKL1. Details: concentration: 1 μM, replicates: in singlicate; n = 1.
T1 construct: gene DCLK1
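Note: KINOMEscan kinase panel screen.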

| Compound | %Inh [%] |
| --- | --- |
| CCc1ccc(-c2ccc3c(c2)-c2nn(C)cc2S(=O)(=O)N3C)cc1 | 22 |
| Nc1n[nH]c2ncc(-c3ccccc3)cc12 [SB-517081] | 13 |
| Cc1nc(N(C)[C@H]2CN(C(=O)CC#N)CC[C@H]2C)c2cc[nH]c2n1 | 6 |
| COc1ccc(-c2coc3ccc(-c4nnc(SCc5cccc(C#N)c5)o4)cc23)cc1 | 35 |
| CCC(=O)c1c(-c2ccccc2)c2cc(Cl)ccc2c(=O)n1Cc1cc(S(C)(=O)=O)n(CCC(C)(C)O)n1 | 15 |
| COc1cc2ncn(-c3cc(OCc4ccncc4)c(C(N)=O)s3)c2cc1OC [GSK336313] | 4 |
| Nc1nccc2scc(-c3ccc4c(c3)CCN4C(=O)Cc3ccccc3)c12 [GSK2576924] | 16 |
| COC(=O)c1c(-c2ccccc2)c2cc(Br)ccc2c(=O)n1Cc1ccc(S(C)(=O)=O)cc1 | 24 |
| CCCC(=O)Nc1n[nH]c2ncc(-c3cccc4ccccc34)cc12 [SB-642057] | 18 |
| O=C1NC(=O)C(c2ccccc2)=C1Nc1cccc(O)c1 [SB-390534] | 6 |
| Cc1nn2c(=O)cc(N3CCOCC3)nc2n1Cc1cccc(Cl)c1Cl [GSK2342769] | 0 |
| C[C@@H]1CC[C@H](C(=O)NC2CCCCC2)CN1c1cc(-c2ccc3c(N)n[nH]c3c2)nc(N)n1 [GSK2291363] | 14 |
| Nc1ncnc2c1ncn2-c1cccc2ccccc12 [SKF-97184] | 0 |
| COc1cc2ncn(-c3cc(OCc4ccncc4Br)c(C(N)=O)s3)c2cc1OC [GW854278] | 0 |
| COc1cc2ncn(-c3cc(OCCCc4ccccc4)c(C(N)=O)s3)c2cc1OC [GSK205189] | 0 |
| O=C(Nc1n[nH]c2nc(-c3ccccc3)c(Cl)cc12)C1CC1 [SB-734909] | 16 |
| COc1ccc(-c2cc3c(C)nc(N)nc3n([C@H]3CC[C@H](OCCO)CC3)c2=O)cn1 | 0 |
| CCC(=O)c1c(-c2ccccc2)c2cc(Cl)ccc2c(=O)n1Cc1ccc(C(=O)O)cc1 | 8 |
| Cc1nnc(-c2ccc(C)c(-c3ccc(C(=O)O)cc3)c2)o1 [GW608005] | 0 |

| Compound | %Inh [%] |
| --- | --- |
| Cc1ccccc1COc1cc(-n2cnc3cc(Cl)ccc32)sc1C(N)=O [GW813349] | 0 |
| Cc1ccc(Oc2ccc(Nc3ncnc4cc[nH]c34)cc2C)cn1 | 0 |
| CCCNC(=O)Nc1ccc(Oc2ncnc3ccn(C)c23)cc1 | 35 |
| COc1cc(Nc2nccc(N3CCC(NC(=O)C4COc5ccccc5O4)C3)n2)cc(OC)c1OC (stereo not shown) [GSK1379761] | 0 |
| COc1cc2ncn(-c3cc(OCc4ccc(S(C)(=O)=O)cc4)c(C(N)=O)s3)c2cc1OC [GW869979] | 1 |
| COc1cc(Nc2ccnc3ccc(C(F)(F)F)cc23)cc(OC)c1OC [GW577382] | 5 |
| O=C(Nc1n[nH]c2cc(-c3ccccc3F)ccc12)C1CC1 [SB-733371] | 16 |
| COC(=O)c1c(-c2ccccc2)c2cc(C)ccc2c(=O)n1Cc1ccccc1 | 0 |
| FC(F)(F)c1ccc(-c2ncn(CCCN3CCOCC3)c2-c2ccncc2)cc1 [SB-217780] | 13 |
| Cl.NS(=O)(=O)c1cccc(Nc2cc(-c3ccc(F)cc3)n[nH]2)c1 [GW824645] | 15 |
| COc1cccc(C2=C(N(C)c3ccccc3)C(=O)NC2=O)c1 [SB-334865] | 18 |
| Cn1c(=O)c(F)c(Nc2ccc(I)cc2F)c2c(=O)n(OC[C@H](O)CO)cnc21 | 13 |
| Fc1cccc(CSc2nnc(-c3ccc4c(c3)CCO4)o2)c1 | 20 |
| Nc1ncnc2c1ncn2-c1cccc(F)c1 [SKF-97560] | 0 |
| COc1cc(OC)cc(-c2cc3cnc(N)nc3nc2NC(=O)NC(C)(C)C)c1 | 0 |
| CCc1nc(-c2cccc(C)c2)c(-c2ccncc2)s1 | 30 |
| COc1ccc(Nc2nccc(N3CCC(NS(=O)(=O)c4ccc(NC(C)=O)cc4)C3)n2)cc1 (stereo not shown) [GSK1379729] | 10 |
| COc1ccc(-n2cnc3c(N)ncnc32)cc1 [SKF-97236] | 13 |
